Results: a collection of fitness landscapes (doi:10.1016/j.celrep.2020.107928)
Whole data set: some 81,000 sequences, median “one-hybrid fitness for binding parS DNA” near -0.17, cut for the highest 2% near 0.51. This is one part of a sample in which the highest values are shown more often than they occur.

B1: Caulobacter ParB omega fusion; a variant is named by its letters at X, in order, B8GW30 (parent)
chain: MESVVVGEPGMSEGRRGLGRGLSALLGEVDAAPAQAPGEQLGGSREAPIEILQRNPDQPRRTFREEDLEDLSNSIREKGVLQPILVRPSPDTAGEYQIVAGERAWRAAQRAGLKTVPIMVRELDDLAVLEIGIIENVQRADLNVLEEALSYKVLMEKFERTQENIAQTIGKSXSHVANXMRLLXLPDEVQSYLVSGELTAXHARAIAAAADPVALAKQIIEGGLSVRETEALARKAPNLSAGKSKGGRPPRVKDTDTQALESDLSSVLGLDVSIDHRGSTGTLTITYATLEQLDDLCNRLTRGI

Variants of: B1
Test: one-hybrid fitness for binding parS DNA (scaled: cognate 1, non-cognate 0); higher = stronger binding
Settings: with parS DNA site
How it was run: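 Fitness is the rescaled log change in variant-to-wild-type read ratio, measured by Illumina sequencing of plasmids before and after bacterial one-hybrid selection. The scale puts cognate at 1 and non-cognate at 0. Selection of Caulobacter ParB libraries, four specificity codons randomised, took place in E. coli USO with a HIS3 reporter, site 19 bp from the promoter, over 48 hours at 37°C on M9-minus-histidine with 0.1 mM IPTG and 5 mM 3-AT.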

one-hybrid fitness for binding parS DNA, 0.203:
RCPM

one-hybrid fitness for binding parS DNA, 0.217:
RELG

one-hybrid fitness for binding parS DNA, 0.474:
RQMY

one-hybrid fitness for binding parS DNA, 0.776:
RNES

one-hybrid fitness for binding parS DNA, 0.993:
RILG

one-hybrid fitness for binding parS DNA, 0.677:
RNEG

one-hybrid fitness for binding parS DNA, 0.987:
RSLG

one-hybrid fitness for binding parS DNA, 0.846:
RSLT

one-hybrid fitness for binding parS DNA, 1.01:
RMLG
RCLG
RLNG

one-hybrid fitness for binding parS DNA, 0.856:
RADC

one-hybrid fitness for binding parS DNA, 0.376:
RHLN

one-hybrid fitness for binding parS DNA, 0.238:
RMLF

one-hybrid fitness for binding parS DNA, 0.967:
RNSS

one-hybrid fitness for binding parS DNA, 0.974:
RMLT

one-hybrid fitness for binding parS DNA, 0.895:
RNLS

one-hybrid fitness for binding parS DNA, 0.873:
RNGS

one-hybrid fitness for binding parS DNA, 0.98:
RANC

one-hybrid fitness for binding parS DNA, 0.422:
RILN

one-hybrid fitness for binding parS DNA, 0.931:
RLDG

one-hybrid fitness for binding parS DNA, 0.363:
RMLM

one-hybrid fitness for binding parS DNA, 0.347:
RKRN

one-hybrid fitness for binding parS DNA, 0.228:
RSLF

one-hybrid fitness for binding parS DNA, 0.966:
RCLT
RLRG

one-hybrid fitness for binding parS DNA, 0.33:
RQMM

one-hybrid fitness for binding parS DNA, 0.613:
RNEC

one-hybrid fitness for binding parS DNA, 0.423:
RQMN

one-hybrid fitness for binding parS DNA, 0.955:
RKWS

one-hybrid fitness for binding parS DNA, 0.921:
RNQS

one-hybrid fitness for binding parS DNA, 0.364:
RKWN

one-hybrid fitness for binding parS DNA, 0.945:
RQMC

one-hybrid fitness for binding parS DNA, 0.271:
RLYH

one-hybrid fitness for binding parS DNA, 0.881:
RQMT

one-hybrid fitness for binding parS DNA, 0.85:
RNYS

one-hybrid fitness for binding parS DNA, 0.269:
RILF

one-hybrid fitness for binding parS DNA, ≤ 0.2:
AWGT
HHGR
DVDS
SCTT
KNMC
RKRH
RKWD
IFGG
PIND
RPLG
RDLG
RLLR
LDYT
HWFG
EKQG
CHLC
FSIV
ATPA
KWRR
QQPM
ALLC
TRRD
NQPG
PPRF
RILK
YPTC
MMSV
EQTA
ACKY
RNED
RNEN
RNEP
RNEH
RNEY
RNEI
FPSI
MKLG
VKMN
KPPS
RANR
RANK
RADQ
RADF
QRLS
QMWS
SDGC
MATR
VQVL
PGTH
KCMT
GHPI
YKKF
RDLT
RMLD
RMLP
RILD
RPLT
RSLP
QFVS
EYRS
FKLR
GPRL
HRFW
QVAA
QNKG
GITA
YHLM
YQRH
STFL
RKSE
PSQM
HSHL
RTLK
RHLP
TKSI
DEMS
YRHE
PEDT
VYPT
RRGD
RRGH
RRGP
WDVG
IHRW
RLRK
RLYP
RLDD
RLDP
RLRD
RLNQ
CISS
EWYV
QRYM
QVRQ
THSV
AQCS
NWKY
KFYT
RQMQ
RQMP
RQML
RQMD
DRVV
NSRG
SMFV
FLVT
RNHH
RNIH
RNHP
RNLD
RNWP
RNWN
MDVV
QCYT
GRNR
EQIG
FSEV
HKDS
YPGT
ADYG
CAGL
RNQH
RNYH
RNGD
RNGP
RNSP
RNQP
GNAI
MPRT
LHGD
GSGG
TQRY
LATY
GQKN
HRKI

one-hybrid fitness for binding parS DNA, 0.251:
RNLN

one-hybrid fitness for binding parS DNA, 0.639:
RRGS

one-hybrid fitness for binding parS DNA, 0.747:
RKRS

one-hybrid fitness for binding parS DNA, 1.03:
RLYG

one-hybrid fitness for binding parS DNA, 1.02:
RLLG

one-hybrid fitness for binding parS DNA, 0.207:
RSLH

one-hybrid fitness for binding parS DNA, 0.597:
RNIG

one-hybrid fitness for binding parS DNA, 0.292:
RQMH

one-hybrid fitness for binding parS DNA, 0.495:
RLNY

one-hybrid fitness for binding parS DNA, 0.911:
RNHS

one-hybrid fitness for binding parS DNA, 0.385:
RNSN

one-hybrid fitness for binding parS DNA, 0.973:
RQMG

one-hybrid fitness for binding parS DNA, 0.834:
RHLT

one-hybrid fitness for binding parS DNA, 0.89:
RILT

one-hybrid fitness for binding parS DNA, 0.705:
RNWS

one-hybrid fitness for binding parS DNA, 0.267:
RTLF

one-hybrid fitness for binding parS DNA, 0.372:
RLLM

one-hybrid fitness for binding parS DNA, 0.478:
RNPS

one-hybrid fitness for binding parS DNA, 0.445:
RCGN

one-hybrid fitness for binding parS DNA, 0.936:
RTLT

one-hybrid fitness for binding parS DNA, 0.998:
RQMS

one-hybrid fitness for binding parS DNA, 0.777:
RRGN

one-hybrid fitness for binding parS DNA, 0.433:
RNPG
